For 26 molecules, mean signal, red/green cell ratio (normalised) and normalised cell number results are on record in PubChem BioAssay.

Activity calls are given as the source filed them.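 How the source made its calls, unless noted: active means compounds killing one labelled cell type while sparing the other, by normalised counts and ratio limits, not self-fluorescent; inactive means the rest.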

A short description of one test: modulation of C. elegans fzo-1 (AID 1259413; call rule not given here;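 further: fzo-1 mutant C. elegans worms in liquid wells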). The following applies: C. elegans fzo-1 modulator screen, mean read-out; stronger effect = higher value.
Consider `O=C(O)CCc1nc(-c2ccccc2)c(-c2ccccc2)o1`, for which the mean signal is 247 (inactive).
For `CC(C)OC(=O)C(C)(C)Oc1ccc(C(=O)c2ccc(Cl)cc2)cc1`, the mean signal was 232 (inactive).
On the same count and under the same terms, the value for `CC(C(=O)O)c1cccc(C(=O)c2ccccc2)c1` (stereo not drawn) was 232 (inactive).
`CN1CCN(C2=Nc3cc(Cl)ccc3Nc3ccccc32)CC1`: the mean signal is 262 (inactive).
Still for that read-out and setting: the value for `COC(=O)C1=C(C)NC(C)=C(C(=O)OC)C1c1ccccc1[N+](=O)[O-]` was 242 (inactive).

Another test is described as follows: differential killing of epithelial or mesenchymal cells, primary screen, imaging, PC-3E GFP, TEM4-18 mCherry, co-culture (AID 1345086).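 Further: cells exposed to compound for 72 h before imaging.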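 On red/green cell ratio (normalised): normalised mesenchymal count divided by normalised epithelial count so high means epithelial killing.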 To be noted: imaging cell counts, at 1 µM, actives lie on both sides, counts scaled to control wells, 1 = unselective.
For the molecule `COCCCOc1ccnc(CS(=O)c2nc3ccccc3[nH]2)c1C` (stereo not drawn), the red/green cell ratio (normalised) is 0.79 (inactive).
Same read-out and setting: next, `N=c1nc(N2CCCCC2)cc(N)n1O`: 1.27 (inactive); `CC(C)NCC(O)COc1cccc2[nH]ccc12` (stereo not drawn): 1.41 (inactive); `CCn1cc(C(=O)O)c(=O)c2ccc(C)nc21`: 0.88 (inactive).
The same measure, in the same setting: the value for `CN(C)C(=O)C(CCN1CCC(O)(c2ccc(Cl)cc2)CC1)(c1ccccc1)c1ccccc1` was 1.02 (inactive); that for `Cc1cc(NS(=O)(=O)c2ccc(N)cc2)no1` was 1.25 (inactive).
Same read-out and setting: the value for `CCCC(CCC)C(=O)O` was 1.21 (inactive); that for `O=C1CN(/N=C/c2ccc([N+](=O)[O-])o2)C(=O)N1` was 0.97 (inactive).
Regarding `COc1cc(Cc2cnc(N)nc2N)cc(OC)c1OC`, the red/green cell ratio (normalised) is 1.12 (inactive).
On the same count and under the same terms, next, `COC(=O)C1=C(C)NC(C)=C(C(=O)OCCN(C)Cc2ccccc2)C1c1cccc([N+](=O)[O-])c1` (stereo not drawn): 0.81 (inactive).
Regarding `O=C(CCCN1CCC(O)(c2ccc(Cl)cc2)CC1)c1ccc(F)cc1`, the red/green cell ratio (normalised) is 0.92 (inactive).
For the molecule `CC12CCC(CC1)C(C)(C)O2`, the red/green cell ratio (normalised) is 0.83 (inactive).
On the same count and under the same terms, the value for `CC(C)(C)NCC(O)c1ccc(O)c(CO)c1` (stereo not drawn) was 0.85 (inactive).
Consider `COc1ccc2cc([C@H](C)C(=O)O)ccc2c1`, for which the red/green cell ratio (normalised) was 1.07 (inactive).
On the same count and under the same terms, next, `COc1c2occc2cc2ccc(=O)oc12`: 1.15 (inactive).
`NC(=O)c1cccnc1`: the red/green cell ratio (normalised) is 1.14 (inactive).
On the same count and under the same terms, the value for `CN/C(=C\[N+](=O)[O-])NCCSCc1ccc(CN(C)C)o1` was 1.01 (inactive); that for `CNCCCN1c2ccccc2CCc2ccccc21` was 1.1 (inactive); that for `CN1C(=O)CC[C@H]1c1cccnc1` was 1.08 (inactive).
As for `CCCC(=O)Nc1ccc(OCC(O)CNC(C)C)c(C(C)=O)c1` (stereo not drawn), the red/green cell ratio (normalised) was 0.87 (inactive).
Same read-out and setting: next, `O=C(O)CCc1nc(-c2ccccc2)c(-c2ccccc2)o1`: 1.03 (inactive); `CC(C)OC(=O)C(C)(C)Oc1ccc(C(=O)c2ccc(Cl)cc2)cc1`: 1.01 (inactive).
Take `CC(C(=O)O)c1cccc(C(=O)c2ccccc2)c1` (stereo not drawn): the red/green cell ratio (normalised) is 1.06 (inactive).
The same measure, in the same setting: next, `CN1CCN(C2=Nc3cc(Cl)ccc3Nc3ccccc32)CC1`: 1.04 (inactive); `Oc1ccc(O)cc1`: 1.14 (inactive).
Still for that read-out and setting: next, `COC(=O)C1=C(C)NC(C)=C(C(=O)OC)C1c1ccccc1[N+](=O)[O-]`: 0.87 (inactive).

Still in this test, the particulars now being: imaging cell counts, measured here: epithelial PC-3E GFP cell survival, at 1 µM.
For `COCCCOc1ccnc(CS(=O)c2nc3ccccc3[nH]2)c1C` (stereo not drawn), the normalised cell number is 1.16.
Same read-out and setting: the value for `N=c1nc(N2CCCCC2)cc(N)n1O` was 1.08; that for `CC(C)NCC(O)COc1cccc2[nH]ccc12` (stereo not drawn) was 0.83.
The same measure, in the same setting: the value for `CCn1cc(C(=O)O)c(=O)c2ccc(C)nc21` was 1.09; that for `CN(C)C(=O)C(CCN1CCC(O)(c2ccc(Cl)cc2)CC1)(c1ccccc1)c1ccccc1` was 1.3.
The same measure, in the same setting: the value for `Cc1cc(NS(=O)(=O)c2ccc(N)cc2)no1` was 1.05.
Turning to `CCCC(CCC)C(=O)O`, the normalised cell number amounted to 0.95.
As to `O=C1CN(/N=C/c2ccc([N+](=O)[O-])o2)C(=O)N1`, the normalised cell number worked out at 1.08.
On the same count and under the same terms, next, `COc1cc(Cc2cnc(N)nc2N)cc(OC)c1OC`: 0.91; `COC(=O)C1=C(C)NC(C)=C(C(=O)OCCN(C)Cc2ccccc2)C1c1cccc([N+](=O)[O-])c1` (stereo not drawn): 1.09; `O=C(CCCN1CCC(O)(c2ccc(Cl)cc2)CC1)c1ccc(F)cc1`: 0.87.
The same measure, in the same setting: next, `CC12CCC(CC1)C(C)(C)O2`: 1.13; `CC(C)(C)NCC(O)c1ccc(O)c(CO)c1` (stereo not drawn): 1.18; `COc1ccc2cc([C@H](C)C(=O)O)ccc2c1`: 1.19.
With `COc1c2occc2cc2ccc(=O)oc12`, the normalised cell number came to 0.84.
The same measure, in the same setting: the value for `NC(=O)c1cccnc1` was 1.05.
The same measure, in the same setting: next, `CN/C(=C\[N+](=O)[O-])NCCSCc1ccc(CN(C)C)o1`: 1.03; `CNCCCN1c2ccccc2CCc2ccccc21`: 1.36.
The same measure, in the same setting: the value for `CN1C(=O)CC[C@H]1c1cccnc1` was 1.13.
For the molecule `CCCC(=O)Nc1ccc(OCC(O)CNC(C)C)c(C(C)=O)c1` (stereo not drawn), the normalised cell number came to 1.07.
Same read-out and setting: the value for `O=C(O)CCc1nc(-c2ccccc2)c(-c2ccccc2)o1` was 1.14.
The same measure, in the same setting: the value for `CC(C)OC(=O)C(C)(C)Oc1ccc(C(=O)c2ccc(Cl)cc2)cc1` was 1; that for `CC(C(=O)O)c1cccc(C(=O)c2ccccc2)c1` (stereo not drawn) was 1.07; that for `CN1CCN(C2=Nc3cc(Cl)ccc3Nc3ccccc32)CC1` was 1.09.
As for `Oc1ccc(O)cc1`, the normalised cell number came to 1.14.
Still for that read-out and setting: the value for `COC(=O)C1=C(C)NC(C)=C(C(=O)OC)C1c1ccccc1[N+](=O)[O-]` was 1.03.

Still in this test, the particulars now being: imaging cell counts, measured here: mesenchymal TEM4-18 mCherry cell survival, at 1 µM.
Molecule `COCCCOc1ccnc(CS(=O)c2nc3ccccc3[nH]2)c1C` (stereo not drawn) returned a normalised cell number of 0.91.
The same measure, in the same setting: next, `N=c1nc(N2CCCCC2)cc(N)n1O`: 1.37.
For `CC(C)NCC(O)COc1cccc2[nH]ccc12` (stereo not drawn), the normalised cell number is 1.17.
Still for that read-out and setting: next, `CCn1cc(C(=O)O)c(=O)c2ccc(C)nc21`: 0.97; `CN(C)C(=O)C(CCN1CCC(O)(c2ccc(Cl)cc2)CC1)(c1ccccc1)c1ccccc1`: 1.33.
On the same count and under the same terms, next, `Cc1cc(NS(=O)(=O)c2ccc(N)cc2)no1`: 1.32; `CCCC(CCC)C(=O)O`: 1.15; `O=C1CN(/N=C/c2ccc([N+](=O)[O-])o2)C(=O)N1`: 1.05.
Same read-out and setting: next, `COc1cc(Cc2cnc(N)nc2N)cc(OC)c1OC`: 1.02; `COC(=O)C1=C(C)NC(C)=C(C(=O)OCCN(C)Cc2ccccc2)C1c1cccc([N+](=O)[O-])c1` (stereo not drawn): 0.89; `O=C(CCCN1CCC(O)(c2ccc(Cl)cc2)CC1)c1ccc(F)cc1`: 0.8.
`CC12CCC(CC1)C(C)(C)O2`: the normalised cell number was determined as 0.94.
Still for that read-out and setting: the value for `CC(C)(C)NCC(O)c1ccc(O)c(CO)c1` (stereo not drawn) was 1; that for `COc1ccc2cc([C@H](C)C(=O)O)ccc2c1` was 1.27; that for `COc1c2occc2cc2ccc(=O)oc12` was 0.96.
`NC(=O)c1cccnc1`: the normalised cell number worked out at 1.2.
`CN/C(=C\[N+](=O)[O-])NCCSCc1ccc(CN(C)C)o1` showed a normalised cell number of 1.04.
On the same count and under the same terms, the value for `CNCCCN1c2ccccc2CCc2ccccc21` was 1.5.
Same read-out and setting: the value for `CN1C(=O)CC[C@H]1c1cccnc1` was 1.23; that for `CCCC(=O)Nc1ccc(OCC(O)CNC(C)C)c(C(C)=O)c1` (stereo not drawn) was 0.93.
The same measure, in the same setting: the value for `O=C(O)CCc1nc(-c2ccccc2)c(-c2ccccc2)o1` was 1.18.
As for `CC(C)OC(=O)C(C)(C)Oc1ccc(C(=O)c2ccc(Cl)cc2)cc1`, the normalised cell number came to 1.
Same read-out and setting: the value for `CC(C(=O)O)c1cccc(C(=O)c2ccccc2)c1` (stereo not drawn) was 1.13.
As for `CN1CCN(C2=Nc3cc(Cl)ccc3Nc3ccccc32)CC1`, the normalised cell number is 1.14.
On the same count and under the same terms, the value for `Oc1ccc(O)cc1` was 1.29; that for `COC(=O)C1=C(C)NC(C)=C(C(=O)OC)C1c1ccccc1[N+](=O)[O-]` was 0.9.
